Experimental data from PubChem BioAssay (EPA / NIEHS).
Inconclusive results are not listed. Some compounds were tested as several samples or in several runs, with calls that do not always agree. Calls of active or inactive are those of the source. How the source made its calls: active means hit-call score of the fitted dose curve at least 0.9, where 1 is the maximum; inconclusive means response in the unintended direction; inactive means score below 0.9.

Experiments:
[1] = ATG_XTT_Cytotoxicity: Cytotoxicity Assessment in the Attagene TRANS-FACTORIAL HepG2 Assay (AID 2283584)
Method in brief: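 24 h chemical exposure of reporter-transfected HepG2; XTT signal loss vs DMSO indicates cytotoxicity.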

[2] = TOX21_p53_BLA_p2_viability: Viability Assessment in the Tox21 HCT-116 p53 Agonism Beta-lactamase Assay, Phase 2 (AID 2283591);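 further: compound exposure lasted 16 h at 37 °C; actives lower the ATP signal meaning cytotoxicity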
Method in brief: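 HCT116 p53-bla cells, 4000/well, dosed after 5 h plating (217-fold dilution of DMSO stocks) and incubated 16 h at 37C. Viability taken as cellular ATP by CellTiter-Glo luminescence after 30 min RT; signal loss marks cytotoxicity.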

[3] = biological target: Cellular tumor antigen p53 (Homo sapiens) (UniProt P04637); test: TOX21_p53_BLA_p2_ratio: Tox21 HCT-116 p53 Agonism Beta-lactamase Assay, Ratio, Phase 2 (AID 2283592)
Sequence of Cellular tumor antigen p53 (Homo sapiens) (P04637 whole entry, looked up): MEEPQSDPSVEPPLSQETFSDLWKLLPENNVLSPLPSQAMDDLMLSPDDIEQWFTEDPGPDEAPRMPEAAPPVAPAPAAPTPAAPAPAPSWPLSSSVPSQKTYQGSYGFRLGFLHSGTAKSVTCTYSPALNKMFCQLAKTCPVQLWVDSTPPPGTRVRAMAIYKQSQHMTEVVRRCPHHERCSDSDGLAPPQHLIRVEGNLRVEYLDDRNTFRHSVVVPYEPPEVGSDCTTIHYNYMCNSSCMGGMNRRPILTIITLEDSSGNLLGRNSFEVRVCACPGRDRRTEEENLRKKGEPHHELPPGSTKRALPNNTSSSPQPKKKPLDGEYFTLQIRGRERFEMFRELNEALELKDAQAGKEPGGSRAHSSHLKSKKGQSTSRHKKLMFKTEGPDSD
Method in brief: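 Human colon HCT116 cells with an inducible p53 beta-lactamase reporter are exposed to test chemicals for 16 h at 37C. Reporter induction is read as the 460/530 nm emission ratio after CCF4-AM loading, normalized to DMSO.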

[4] = TOX21_p53_BLA_p3_viability: Viability Assessment in the Tox21 HCT-116 p53 Agonism Beta-lactamase Assay, Phase 3 (AID 2283593);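 further: cells exposed to compound for 16 h before reading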
Method in brief: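 HCT116 cells, 4000/well, dosed 5 h after plating by pin transfer (217-fold dilution from DMSO stock) and incubated 16 h at 37C, 5% CO2. Viability read as ATP luminescence with CellTiter-Glo after 30 min at room temperature.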

[5] = biological target: Cellular tumor antigen p53 (Homo sapiens) (UniProt P04637); test: TOX21_p53_BLA_p3_ratio: Tox21 HCT-116 p53 Agonism Beta-lactamase Assay, Ratio, Phase 3 (AID 2283596)
Method in brief: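 HCT116 p53-bla cells (4000/well) given compound in DMSO (217-fold dilution) after 5 h, incubated 16 h at 37C. CCF4-AM substrate 2 h at room temperature; 460/530 nm emission ratio, gain fitted against DMSO.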

[6] = TOX21_p53_BLA_p4_viability: Viability Assessment in the Tox21 HCT-116 p53 Agonism Beta-lactamase Assay, Phase 4 (AID 2283597);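 further: hits lower the luminescence signal meaning cytotoxicity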
Method in brief: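 Luminescent ATP readout (CellTiter-Glo, 30 min, room temperature) in the same wells as the p53 bla ratio. HCT116 cells were treated for 16 h at 37C with DMSO-dissolved compounds.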

Measured: AC50

NC(=O)NC(N)=O
inactive: [1] | [2] | [3] | [4] | [5]

CCCC1CCOC(C)S1 (stereo unspecified)
inactive: [1]

C1COCO1
inactive: [1]

Nc1ccc(O)c(N)c1
inactive: [1] | [2] | [3] | [4] | [5] | [6]
active: [4] 64 µM

CN1CCc2cccc3c2[C@H]1Cc1ccc(O)c(O)c1-3
active: [3] 56.6 µM
inactive: [1] | [2] | [3] | [4] | [5]

CCC(C)(C)C1CCC(OC)CC1 (stereo unspecified)
inactive: [1] | [2] | [3] | [4] | [5]

CC(=O)c1ccc(O)cc1
inactive: [1] | [2] | [3] | [4]

Cc1ccc(C(C)(C)O)cc1
inactive: [1] | [2] | [3]

CCCCCC1C(=O)CCC1CC(=O)OC (stereo unspecified)
inactive: [1] | [2] | [3] | [4] | [5]

OC[C@H]1O[C@@H](O[C@H]2[C@H](O)[C@@H](O)[C@H](O)O[C@@H]2CO)[C@H](O)[C@@H](O)[C@H]1O
inactive: [1] | [2] | [3]

C=CC(=O)OCC(CO)(COC(=O)C=C)COC(=O)C=C
inactive: [1]
